For 10 compounds, Percent Effect results are on record in ChEMBL document CHEMBL3988442, “University of Dundee, Small-Polar-MMV Screening Library” (2021).

For some assays here: Potency and affinity values are given separately.

Holding throughout (set-up): scale not given: direction of the effect not stated beside the values
In assay [1] the target is Protein translocase subunit SecA (Escherichia coli (strain K12)) (UniProt P10408). In words: Assay to Identify E. coli SecA ATPase Inhibitors. It is filed as functional. The following applies: 30 µM.
In assay [2] the target is T1, Ubiquitin-activating enzyme e1, putative (Leishmania donovani (strain BPK282A1)) (UniProt E9BSI1).
T1 sequence (whole entry): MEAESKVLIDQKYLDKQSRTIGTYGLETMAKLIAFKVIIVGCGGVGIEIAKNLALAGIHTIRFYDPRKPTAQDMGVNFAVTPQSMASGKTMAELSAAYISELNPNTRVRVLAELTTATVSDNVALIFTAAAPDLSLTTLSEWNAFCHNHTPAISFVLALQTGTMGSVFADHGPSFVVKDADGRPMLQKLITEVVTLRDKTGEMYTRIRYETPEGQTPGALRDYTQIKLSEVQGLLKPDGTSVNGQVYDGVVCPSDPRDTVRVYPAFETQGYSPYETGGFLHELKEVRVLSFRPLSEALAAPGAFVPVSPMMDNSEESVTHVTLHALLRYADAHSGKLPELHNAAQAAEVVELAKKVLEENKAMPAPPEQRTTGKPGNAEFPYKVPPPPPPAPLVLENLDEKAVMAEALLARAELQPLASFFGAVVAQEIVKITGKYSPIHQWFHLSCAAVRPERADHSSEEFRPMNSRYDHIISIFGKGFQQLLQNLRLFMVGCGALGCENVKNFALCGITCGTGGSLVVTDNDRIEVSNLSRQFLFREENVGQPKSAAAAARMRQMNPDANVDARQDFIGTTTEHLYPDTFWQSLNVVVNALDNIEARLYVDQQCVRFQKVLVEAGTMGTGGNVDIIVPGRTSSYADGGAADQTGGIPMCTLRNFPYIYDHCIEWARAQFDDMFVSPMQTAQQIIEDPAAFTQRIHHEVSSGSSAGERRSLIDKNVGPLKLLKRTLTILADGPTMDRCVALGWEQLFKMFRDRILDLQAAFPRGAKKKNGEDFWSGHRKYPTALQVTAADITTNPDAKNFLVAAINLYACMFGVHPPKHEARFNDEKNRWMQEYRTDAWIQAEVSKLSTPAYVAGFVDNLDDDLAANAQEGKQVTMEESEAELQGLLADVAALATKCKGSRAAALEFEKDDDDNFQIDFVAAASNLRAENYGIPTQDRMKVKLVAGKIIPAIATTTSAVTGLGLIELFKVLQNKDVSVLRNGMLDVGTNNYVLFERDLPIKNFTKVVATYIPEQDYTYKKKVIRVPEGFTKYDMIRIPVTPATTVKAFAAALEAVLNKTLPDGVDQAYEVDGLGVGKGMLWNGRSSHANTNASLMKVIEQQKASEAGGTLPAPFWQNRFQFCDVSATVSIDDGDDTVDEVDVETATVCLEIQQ
Put plainly: Leishmania donovani Ubiquitin Activating Enzyme (LdE1). The following applies: 30 µM. The format is functional.

Assay [3] addresses AMP-activated protein kinase, AMPK (Homo sapiens) (UniProt P54646+O43741+P54619+Q9UGJ0+Q9Y478+Q13131+Q9UGI9). Put plainly: AMP-dependent Kinase enzyme assay. An in vitro enzyme assay that detects ADP turnover that is directly proportional to AMPK activity. This uses naive AMPK that is activated during the assay with MK-8722. The format is functional. The following applies: 30 µM.

In assay [4] the target is Sialic acid-binding Ig-like lectin 9 (Homo sapiens) (UniProt Q9Y336). Put plainly: Hs-Siglec9 ALPHAscreen SOP 20170721. As to conditions: 10 µM. A general note: In Alpha technology, singlet oxygen from a donor bead excites a nearby acceptor bead.
The subject of assay [5] is Trypanosoma cruzi. In words: Trypanosoma cruzi phosphomannomutase and mannose-1-phosphate guanylyltransferase assay. The format is functional. The following applies: 10 µM.
The target in assay [6] is T2, Arginase-2, mitochondrial (Homo sapiens) (UniProt P78540).
T2 sequence (whole entry): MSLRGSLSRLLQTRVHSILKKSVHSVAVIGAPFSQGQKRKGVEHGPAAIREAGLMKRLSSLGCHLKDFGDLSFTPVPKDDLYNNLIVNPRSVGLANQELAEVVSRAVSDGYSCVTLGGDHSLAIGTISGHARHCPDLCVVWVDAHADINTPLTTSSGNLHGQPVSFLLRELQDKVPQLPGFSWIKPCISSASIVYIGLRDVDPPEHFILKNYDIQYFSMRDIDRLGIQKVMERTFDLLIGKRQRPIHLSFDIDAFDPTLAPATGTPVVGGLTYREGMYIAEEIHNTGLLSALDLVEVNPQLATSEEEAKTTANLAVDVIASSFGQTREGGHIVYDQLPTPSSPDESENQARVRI
In words: in vitro enzyme assay to detect the production of urea directly proportional to the activity of Arginase II. Also: in the data most compounds retested in dose-response had high values. The following applies: 33.3 µM. The format is functional.

For assay [7], the target named is T3, Proteasome subunit beta (Trypanosoma cruzi) (UniProt O96673).
T3 sequence (whole entry): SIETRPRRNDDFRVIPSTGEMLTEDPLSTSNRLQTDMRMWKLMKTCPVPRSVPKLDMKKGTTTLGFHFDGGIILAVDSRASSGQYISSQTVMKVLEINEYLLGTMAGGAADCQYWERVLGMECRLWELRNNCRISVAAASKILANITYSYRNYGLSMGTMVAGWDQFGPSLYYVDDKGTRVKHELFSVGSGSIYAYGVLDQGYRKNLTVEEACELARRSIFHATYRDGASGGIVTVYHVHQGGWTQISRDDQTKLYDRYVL
Put plainly: Trypanosoma cruzi proteasome chymotrypsin-like activity (TcProtChymo) assay. Also: in the data most compounds retested in dose-response had high values. The format is functional. As to conditions: 9.37 µM.

For assay [8], the species on record is Homo sapiens. In words: To identify inhibition of the IFN signalling (Jak-Stat) pathway via expression of an eGFP reporter gene under the control of an IFN-stimulated response element (ISRE) containing MxA promoter. It is filed as functional. As to conditions: 30 µM. For orientation: Reporter assays use an easily measured gene product as a stand-in for the process of interest.

For assay [9], the target named is T4, Tyrosyl-tRNA synthetase, putative (Trypanosoma cruzi (strain CL Brener)) (UniProt Q4DSP6).
T4 sequence (whole entry): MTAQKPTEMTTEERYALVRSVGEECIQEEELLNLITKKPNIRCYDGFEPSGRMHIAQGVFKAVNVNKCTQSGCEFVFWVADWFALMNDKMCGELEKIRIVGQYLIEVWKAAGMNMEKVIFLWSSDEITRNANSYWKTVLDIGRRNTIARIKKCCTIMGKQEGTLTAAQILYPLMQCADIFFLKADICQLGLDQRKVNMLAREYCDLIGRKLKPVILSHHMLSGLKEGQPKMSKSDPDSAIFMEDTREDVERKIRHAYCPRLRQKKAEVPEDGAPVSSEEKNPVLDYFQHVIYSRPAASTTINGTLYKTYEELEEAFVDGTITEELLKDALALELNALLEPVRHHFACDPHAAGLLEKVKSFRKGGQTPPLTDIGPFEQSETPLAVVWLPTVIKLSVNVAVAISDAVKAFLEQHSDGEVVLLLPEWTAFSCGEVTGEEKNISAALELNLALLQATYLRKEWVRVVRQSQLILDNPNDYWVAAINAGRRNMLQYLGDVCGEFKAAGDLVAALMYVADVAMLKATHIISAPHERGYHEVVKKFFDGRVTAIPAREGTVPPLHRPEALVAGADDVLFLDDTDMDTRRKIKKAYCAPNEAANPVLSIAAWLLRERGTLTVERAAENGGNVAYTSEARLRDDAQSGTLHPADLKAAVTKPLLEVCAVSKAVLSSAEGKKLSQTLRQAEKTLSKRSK
Put plainly: Trypanosoma cruzi tyrosyl tRNA synthetase (TcYRS) _High Tyrosine SOP. Also: in the data most compounds retested in dose-response had high values. It is filed as functional. The following applies: 30 µM.

Assay [10] addresses T4, Tyrosyl-tRNA synthetase, putative (Trypanosoma cruzi (strain CL Brener)). In words: Trypanosoma cruzi tyrosyl tRNA synthetase (TcYRS) SOP. As to conditions: 30 µM. It is filed as functional.
The target in assay [11] is Chromo domain-containing protein 1 (Saccharomyces cerevisiae (strain ATCC 204508 / S288c) (Baker's yeast)) (UniProt P32657). In words: ScCHD-1 Enzyme Inhibition Assay. Also: in the data most compounds retested in dose-response had high values. It is filed as functional. As to conditions: 30 µM.
Chromo domain-containing protein 1 (Saccharomyces cerevisiae (strain ATCC 204508 / S288c) (Baker's yeast)), sequence (P32657 whole entry, the tested form may be a part): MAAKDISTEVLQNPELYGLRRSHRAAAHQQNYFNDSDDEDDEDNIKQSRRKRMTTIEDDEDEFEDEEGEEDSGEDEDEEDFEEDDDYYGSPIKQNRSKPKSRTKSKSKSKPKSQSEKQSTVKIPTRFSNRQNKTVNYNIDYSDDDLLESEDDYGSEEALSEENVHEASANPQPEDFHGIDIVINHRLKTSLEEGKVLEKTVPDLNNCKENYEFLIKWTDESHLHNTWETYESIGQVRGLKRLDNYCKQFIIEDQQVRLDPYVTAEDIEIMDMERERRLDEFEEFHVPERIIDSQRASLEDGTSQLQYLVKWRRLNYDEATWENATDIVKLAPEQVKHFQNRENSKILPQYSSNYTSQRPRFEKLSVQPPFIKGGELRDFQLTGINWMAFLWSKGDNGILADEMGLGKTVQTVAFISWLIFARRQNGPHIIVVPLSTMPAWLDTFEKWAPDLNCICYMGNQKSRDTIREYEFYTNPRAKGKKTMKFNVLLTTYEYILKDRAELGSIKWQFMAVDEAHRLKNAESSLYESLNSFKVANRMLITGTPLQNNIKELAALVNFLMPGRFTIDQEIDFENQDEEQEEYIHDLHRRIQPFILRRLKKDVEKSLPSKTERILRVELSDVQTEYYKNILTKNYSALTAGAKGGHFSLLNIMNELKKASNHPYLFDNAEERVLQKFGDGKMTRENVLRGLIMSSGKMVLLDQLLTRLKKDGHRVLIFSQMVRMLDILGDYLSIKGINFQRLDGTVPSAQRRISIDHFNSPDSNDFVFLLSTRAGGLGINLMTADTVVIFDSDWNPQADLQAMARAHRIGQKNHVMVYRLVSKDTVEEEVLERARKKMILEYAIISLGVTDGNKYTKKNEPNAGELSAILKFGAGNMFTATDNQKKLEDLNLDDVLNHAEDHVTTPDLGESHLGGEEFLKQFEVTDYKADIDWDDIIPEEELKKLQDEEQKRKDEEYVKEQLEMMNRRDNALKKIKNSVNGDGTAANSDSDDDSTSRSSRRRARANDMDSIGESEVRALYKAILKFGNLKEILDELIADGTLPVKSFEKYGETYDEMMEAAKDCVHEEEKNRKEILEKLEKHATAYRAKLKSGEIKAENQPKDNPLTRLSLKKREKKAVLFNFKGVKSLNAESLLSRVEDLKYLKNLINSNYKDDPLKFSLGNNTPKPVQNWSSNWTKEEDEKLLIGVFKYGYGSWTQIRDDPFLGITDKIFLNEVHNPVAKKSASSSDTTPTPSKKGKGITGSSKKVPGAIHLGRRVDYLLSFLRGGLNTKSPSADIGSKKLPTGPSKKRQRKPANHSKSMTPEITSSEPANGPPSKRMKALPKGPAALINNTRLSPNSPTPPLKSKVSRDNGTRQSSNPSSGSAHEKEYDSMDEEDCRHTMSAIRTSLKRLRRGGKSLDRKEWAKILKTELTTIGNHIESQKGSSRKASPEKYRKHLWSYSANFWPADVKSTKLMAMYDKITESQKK

Protein translocase subunit SecA (Escherichia coli (strain K12)), sequence (P10408 whole entry): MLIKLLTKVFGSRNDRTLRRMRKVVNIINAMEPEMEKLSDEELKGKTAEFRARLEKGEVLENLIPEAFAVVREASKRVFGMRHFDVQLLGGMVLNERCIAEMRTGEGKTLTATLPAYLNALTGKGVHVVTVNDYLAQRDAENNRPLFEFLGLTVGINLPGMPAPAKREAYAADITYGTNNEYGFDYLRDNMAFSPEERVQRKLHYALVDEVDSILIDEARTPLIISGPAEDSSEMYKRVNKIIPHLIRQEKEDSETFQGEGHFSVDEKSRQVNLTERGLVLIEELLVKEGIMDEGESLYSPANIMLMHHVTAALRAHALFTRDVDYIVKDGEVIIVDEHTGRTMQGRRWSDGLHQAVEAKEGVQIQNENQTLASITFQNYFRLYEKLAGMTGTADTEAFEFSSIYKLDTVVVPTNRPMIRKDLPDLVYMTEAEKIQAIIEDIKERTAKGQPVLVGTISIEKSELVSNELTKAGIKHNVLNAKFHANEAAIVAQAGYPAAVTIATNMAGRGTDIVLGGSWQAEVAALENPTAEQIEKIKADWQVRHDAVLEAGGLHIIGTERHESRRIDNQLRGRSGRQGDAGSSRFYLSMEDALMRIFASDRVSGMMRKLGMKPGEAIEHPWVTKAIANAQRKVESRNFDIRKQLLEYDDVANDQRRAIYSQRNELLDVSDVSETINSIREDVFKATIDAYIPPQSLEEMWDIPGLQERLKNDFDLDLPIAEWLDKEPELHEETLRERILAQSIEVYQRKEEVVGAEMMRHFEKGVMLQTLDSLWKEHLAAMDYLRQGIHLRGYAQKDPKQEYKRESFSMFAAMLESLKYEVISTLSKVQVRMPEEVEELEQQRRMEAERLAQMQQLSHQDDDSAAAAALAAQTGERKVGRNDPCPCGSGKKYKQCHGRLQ
Sialic acid-binding Ig-like lectin 9 (Homo sapiens), sequence (Q9Y336 whole entry): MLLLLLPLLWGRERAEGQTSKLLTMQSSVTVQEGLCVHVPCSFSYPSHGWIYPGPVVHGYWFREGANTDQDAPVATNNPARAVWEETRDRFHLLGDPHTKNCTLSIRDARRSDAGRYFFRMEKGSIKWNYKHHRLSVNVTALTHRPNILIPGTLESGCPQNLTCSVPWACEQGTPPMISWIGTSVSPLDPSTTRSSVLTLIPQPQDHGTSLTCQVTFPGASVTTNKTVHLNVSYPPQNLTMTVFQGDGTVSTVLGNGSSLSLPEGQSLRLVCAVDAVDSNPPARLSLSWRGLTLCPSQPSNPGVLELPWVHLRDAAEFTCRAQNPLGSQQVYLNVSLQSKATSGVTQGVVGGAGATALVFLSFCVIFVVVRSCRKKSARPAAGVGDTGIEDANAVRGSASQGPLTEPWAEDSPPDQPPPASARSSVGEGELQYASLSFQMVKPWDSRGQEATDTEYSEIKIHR

Regarding `Cn1cc(CN2CCC3(C2)CN(Cc2ccsc2)C3)cn1`, the Percent Effect was -5.1% in assay [1]; 2.6% in [2]; -2.26% in assay [3]; 5.86% in [4]; 3.64% in [5]; 1.38% in [6]. The Percent Effect in assay [7] is 10.5%; in assay [8] it was -4.61%; in assay [9] it was 3.23%; in assay [10] it was 8.64%; in assay [11], 1.08%.
Regarding `CCN(c1ccc(C(=O)N2CCCC2)cc1)S(=O)(=O)CC`, the Percent Effect is 2.05% in assay [1]; -1.39% in assay [2]; 3.96% in [3]; -5.1% in [4]; -0.486% in assay [5]; 1.32% in assay [6]. Moreover, the Percent Effect in assay [7] is 2.46%; in [8], -27.1%; in assay [9], 1.05%; in [10], 0%; in [11] it was 2.93%.
Take `O=c1ccc(-c2cccs2)nn1CN1CCCCCC1`: the Percent Effect was -4.24% in [1]; -4% in [2]; -3.16% in assay [3]; 2.9% in assay [4]; 3.54% in assay [5]; -3.35% in [6]. Also, the Percent Effect was 7.21% in assay [7]; -1.68% in assay [8]; 7.41% in assay [9]; 10.3% in assay [10]; -5.05% in assay [11].
In the case of `Cc1nc2ccccc2nc1CN(C)CC1CCCN1c1cccnn1` (stereo not given), the Percent Effect in [1] is -5.25%; in [2] it was 5.2%; in assay [3], 0.00702%; in [4], -11.8%; in assay [5], 3.23%; in assay [6], 1.47%. Besides, the Percent Effect in assay [7] was 5.58%; in assay [8] it was 21.9%; in assay [9], 10.5%; in assay [10], 2.35%; in assay [11], -19.8%.
With `CC(=O)Nc1nc(C(=O)N2CCCC(c3cc(C)[nH]n3)C2)cs1` (stereo not given), the Percent Effect is -6.81% in [1]; -28.9% in assay [2]; -1.06% in assay [3]; 8.53% in assay [4]; 6.63% in [5]; 0.36% in assay [6]. Further, the Percent Effect in assay [7] stood at 2.28%; in [8], 2.32%; in assay [9], 4.43%; in [10], 11.1%; in assay [11], 0.638%.
As to `COc1ccc(C)cc1CNCc1ccc(-n2nc(C)cc2C)nc1`, the Percent Effect was 0.678% in assay [1]; 10.5% in assay [2]; 3.46% in [3]; 0.511% in assay [4]; -2.82% in assay [5]; 1.15% in assay [6]. Further, the Percent Effect in [7] was 12.2%; in assay [8], 22.1%; in [9], 3.43%; in assay [10], 17.1%; in [11] it was -9.32%.
On to `Cn1cc(CN2CCC3(CCCN(Cc4ccccn4)C3)CC2)cn1`, for which the Percent Effect in assay [1] was -1.45%; in [2] it was -5.48%; in assay [3], -0.391%; in assay [4], 0.486%; in [5] it was 2.98%; in assay [6], 1.2%. For the same compound, the Percent Effect is 4.54% in assay [7]; -10.8% in assay [8]; 3.12% in assay [9]; 1.24% in assay [10]; 3.63% in assay [11].
Consider `CNc1nc(CNC(=O)Nc2ccccc2SC)cs1`, for which the Percent Effect was 1.51% in assay [1]; -2.63% in assay [2]; -1.33% in assay [3]; 0.229% in assay [4]; -2.07% in assay [5]; 3.83% in assay [6]. In addition, the Percent Effect in [7] was found to be 7.69%; in [8] it was 10.1%; in assay [9] it was 1.47%; in [10], 4.88%; in [11] it was 3.33%.
For the compound `CC(OCC1CC1)C(=O)N1CCCN(Cc2nccn2C)CC1` (stereo not given), the Percent Effect in assay [1] was 0.276%; in [2], 13.9%; in assay [3], -2.47%; in assay [4], -3.62%; in assay [5] it was -5.64%; in assay [6], 1.07%. Moreover, the Percent Effect in [7] is 19.4%; in assay [8], 10.6%; in [9], 3.12%; in [10] it was 7.59%; in assay [11], -24.1%.
Regarding `O=C(NC1CC1)[C@@H]1CCO[C@@H]2CCN(C3CCOCC3)C[C@@H]21`, the Percent Effect in [1] was 1.01%; in assay [2], 2.6%; in assay [3] it was -0.255%; in assay [4] it was 5.79%; in assay [5], 6.98%; in [6], -13.8%. For the same compound, the Percent Effect in [7] is 3.49%; in assay [8], -21.6%; in [9] it was 1.07%; in assay [10], 1.24%; in assay [11] it was -7.95%.
